Rows were chosen to be rich in hits. Some 3% of all compounds tested hit in one or more screens of this group.
KDM5B inh – KDM5B demethylase inhibition | Q9UGL1 | KDM5B demethylase, FDH-coupled NADH fluorescence (FDH is formaldehyde dehydrogenase) | Potency, µM (titrated, usually from 57.7 µM), usual class: inhibitors | hit rate 2.6% among 220,000 | AID 1347165; also: nearly all actives have a fitted effect of over 70% in size
Target sequence (Q9UGL1 whole entry, looked up): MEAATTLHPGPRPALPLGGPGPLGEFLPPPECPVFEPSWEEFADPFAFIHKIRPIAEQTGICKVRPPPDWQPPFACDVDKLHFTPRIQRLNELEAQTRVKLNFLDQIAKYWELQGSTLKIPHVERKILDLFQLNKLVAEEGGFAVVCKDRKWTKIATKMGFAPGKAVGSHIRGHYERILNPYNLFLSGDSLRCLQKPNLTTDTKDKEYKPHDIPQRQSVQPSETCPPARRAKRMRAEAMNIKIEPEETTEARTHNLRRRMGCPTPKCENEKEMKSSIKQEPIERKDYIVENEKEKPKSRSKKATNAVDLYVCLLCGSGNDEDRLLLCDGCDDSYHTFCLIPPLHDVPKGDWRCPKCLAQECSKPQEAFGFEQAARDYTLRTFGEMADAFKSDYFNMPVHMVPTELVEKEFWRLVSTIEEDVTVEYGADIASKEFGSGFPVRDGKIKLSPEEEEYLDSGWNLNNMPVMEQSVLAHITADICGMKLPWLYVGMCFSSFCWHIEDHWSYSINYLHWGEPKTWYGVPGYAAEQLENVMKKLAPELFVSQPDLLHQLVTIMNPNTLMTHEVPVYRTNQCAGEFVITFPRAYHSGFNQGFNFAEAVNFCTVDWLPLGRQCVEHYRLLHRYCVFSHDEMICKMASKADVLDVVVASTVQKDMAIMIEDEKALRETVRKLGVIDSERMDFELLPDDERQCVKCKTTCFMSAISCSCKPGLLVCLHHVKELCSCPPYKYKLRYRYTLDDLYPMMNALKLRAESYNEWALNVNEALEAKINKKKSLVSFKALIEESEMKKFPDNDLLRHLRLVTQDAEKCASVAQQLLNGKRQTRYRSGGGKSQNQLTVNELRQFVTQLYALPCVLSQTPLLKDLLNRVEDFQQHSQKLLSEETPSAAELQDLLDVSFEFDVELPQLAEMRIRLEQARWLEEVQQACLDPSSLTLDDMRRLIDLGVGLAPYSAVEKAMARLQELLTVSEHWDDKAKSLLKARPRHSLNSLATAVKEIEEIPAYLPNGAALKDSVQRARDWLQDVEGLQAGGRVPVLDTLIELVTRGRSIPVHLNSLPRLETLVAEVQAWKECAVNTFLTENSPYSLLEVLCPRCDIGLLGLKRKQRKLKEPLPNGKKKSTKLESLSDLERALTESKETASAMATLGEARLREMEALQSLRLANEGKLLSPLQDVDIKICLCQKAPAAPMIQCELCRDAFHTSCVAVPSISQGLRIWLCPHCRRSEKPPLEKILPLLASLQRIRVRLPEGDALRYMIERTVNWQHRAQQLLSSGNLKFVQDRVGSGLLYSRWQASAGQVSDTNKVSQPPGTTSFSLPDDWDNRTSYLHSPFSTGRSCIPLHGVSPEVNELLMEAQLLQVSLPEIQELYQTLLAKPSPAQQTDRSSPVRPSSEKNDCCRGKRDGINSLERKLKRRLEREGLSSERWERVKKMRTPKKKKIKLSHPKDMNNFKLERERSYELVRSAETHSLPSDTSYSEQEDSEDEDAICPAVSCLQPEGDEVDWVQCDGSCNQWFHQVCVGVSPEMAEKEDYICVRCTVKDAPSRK
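Coupled FDH/NAD⁺ fluorescence readout. KDM5BΔAP 200 nM final; compound titration, 10 min RT preincubation; substrate mix 12.5 µM H3K4me3, 25 µM 2-OG, 50 µM Fe(II), 100 µM ascorbate, 0.25 mM NAD⁺, 0.25 U/mL FDH; ΔRFU over 30 min.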
SNCA viab count – cell viability loss counter-screen. hit rate 0.12% among 150,000. HEK-293-SNCA-luc viability, GF-AFC fluorescence, 24 h. AID 1671193. Potency, µM (titrated, usually from 57.1 µM), hits mostly cytotoxic; also: nearly all actives have a fitted effect of over 30% in size
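HEK-293-SNCA-luc cells (1500/well) plated 24 h, then exposed 24 h to a dilution series; GF-AFC added 30 min at 37C, fluorescence 405/540 nm; normalised to medium-only and DMSO wells, Hill fit.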
IP6K1 inh – inhibitors of human IP6K1 | Q92551 | activity change, % (series mostly up to about 58 µM) | AID 1645851 | IP6K1 kinase, ADP-Glo luminescence, 2 h; hits give low values | hit rate 0.81% among 140,000; in the data active = activity change below about -25%
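ADP-Glo luminescence measures ADP made by human IP6K1 during a 2 h RT reaction with ATP/IP6 (mix at 1.3 mM/130 uM); top library doses 57.5 and 19.1 uM final.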
SNCA expr inh – reduces expression of the alpha-synuclein gene | hit rate 0.17% among 140,000 | Potency, µM (titrated, usually from 57.2 µM), usual class: inhibitors | HEK-293 SNCA-luciferase knock-in, luminescence, 24 h | AID 1671194; also: nearly all actives have a fitted effect of over 45% in size
A number is an active result; [ ] = another dose, or the depositor's remark. Unless noted, calls follow the shape of the dose curve; as a rule, active = well fitted curve in the direction sought with a large enough effect; inconclusive = small, poorly fitted or top-dose-only effect, or another doubt; inactive = no such curve, though single readings can be large; an effect the other way counts as inactive or inconclusive.

How did CC(=O)N1CCCN(c2ccc3nnc(-c4ccccc4)n3n2)CC1 do in these assays?
IP6K1 inh: inactive

What do the screens show for `CN(Cc1cccnc1)C(=O)c1n[nH]c2c1CN(Cc1cccnc1)CC2`?
KDM5B inh: 25µM; SNCA viab count: inactive; IP6K1 inh: inactive; SNCA expr inh: inconclusive

What do the screens show for `COc1cc(F)ccc1-c1cc2c(nc1-c1ccccc1)nc(C(=O)NCCN(C)C)n2C`?
KDM5B inh: 32µM; SNCA viab count: inactive; IP6K1 inh: inactive; SNCA expr inh: inactive

Results for CC(C)C[C@@H]1N[C@H](C(=O)N2CCOCC2)Cc2cn(CC3CC3)c3cccc1c23 ?
KDM5B inh: 35.5µM; SNCA viab count: inactive; IP6K1 inh: inactive; SNCA expr inh: inactive

How did COc1ccc(Nc2ccnc(N3CCC(C(=O)NCc4ccccc4OC)CC3)n2)cc1 do in these assays?
SNCA viab count: inactive[12.5 µM]; IP6K1 inh: inactive; SNCA expr inh: inactive

What do the screens show for `COC[C@@H]1CN(c2cnccn2)C[C@H]1C(=O)NCCc1ccccn1`?
KDM5B inh: 20µM; SNCA viab count: inactive; IP6K1 inh: inactive; SNCA expr inh: inactive

Results for CC1(COc2ccc3[nH]ccc3c2)COc2ccc(C(=O)N3CC(O)C3)cc2N1 (stereo unspecified) ?
KDM5B inh: 35.5µM; SNCA viab count: inactive; IP6K1 inh: inactive; SNCA expr inh: inconclusive

What do the screens show for `COc1ccc(N2C(=O)CSC23CCN(C(=O)c2ccccc2Br)CC3)cc1`?
KDM5B inh: 35µM; SNCA viab count: inactive; IP6K1 inh: inactive; SNCA expr inh: inactive

How did COc1cccc(CNC(=O)c2nc3sccn3c2-c2ccccc2)c1 do in these assays?
SNCA viab count: inactive; IP6K1 inh: inactive; SNCA expr inh: inactive

Results for O=C(O)CCn1ncc2cc(OCC3CCN(C(=O)C4CCCC4)CC3)ccc21 ?
KDM5B inh: inactive; SNCA viab count: inactive; IP6K1 inh: inactive; SNCA expr inh: inactive

Results for CC1(COc2ccccc2)COc2ccc(C(=O)NC3CCC(O)CC3)cc2N1 (stereo unspecified) ?
KDM5B inh: 31.6µM; SNCA viab count: inactive; IP6K1 inh: inactive; SNCA expr inh: inactive

What do the screens show for `COc1ccccc1-c1cc(C(=O)NCc2ccc(C(F)(F)F)cc2)c2cnn(C)c2n1`?
IP6K1 inh: inactive

How did NC(=O)[C@@H]1CN(C(=O)OCc2ccccc2)[C@H]2c3ccccc3O[C@@H]12 do in these assays?
IP6K1 inh: inactive

How did N#Cc1cccnc1-c1ccc(C(=O)N2CCC(N[S+](=O)([O-])c3cccs3)CC2)cc1 do in these assays?
SNCA viab count: inactive[12.5 µM]; IP6K1 inh: inactive; SNCA expr inh: inactive

How did CNC(=O)[C@@H]1CN(S(=O)(=O)c2ccc(F)c(C)c2)C[C@H]1C1CCN(C)CC1 do in these assays?
KDM5B inh: 22.4µM; SNCA viab count: inactive[12.5 µM]; IP6K1 inh: inactive; SNCA expr inh: inconclusive

Results for COc1ccc(OC2CCN(C(C)=O)CC2)c(C(=O)NC(C)Cc2cccnc2)c1 (stereo unspecified) ?
KDM5B inh: inconclusive; SNCA viab count: inactive; IP6K1 inh: inactive; SNCA expr inh: inactive

Results for O=C(NCc1ccccc1F)c1nc2sccn2c1-c1ccc(C(F)(F)F)cc1 ?
SNCA viab count: inactive; IP6K1 inh: inactive; SNCA expr inh: inactive

What do the screens show for `O=C1NC2(CCN([S+](=O)([O-])c3cccc(C(F)(F)F)c3)C2)COc2ccccc21` (stereo unspecified)?
KDM5B inh: inactive; SNCA viab count: inactive; IP6K1 inh: inactive; SNCA expr inh: inactive

How did COc1ccc(F)cc1-c1ccc(C(=O)NCCCn2ccnc2C(C)C)cn1 do in these assays?
KDM5B inh: 28.2µM; SNCA viab count: inactive; IP6K1 inh: inactive; SNCA expr inh: inactive

Results for O=C(NCC(=O)N1CCC(c2ccccc2)CC1)c1cccc(-c2ccc(C(F)(F)F)cc2)c1 ?
SNCA viab count: inactive[12.5 µM]; IP6K1 inh: inactive; SNCA expr inh: inactive

Results for Cc1nc(NC2CCCCC2)ncc1C(=O)O ?
KDM5B inh: 32µM; SNCA viab count: inconclusive; IP6K1 inh: inactive; SNCA expr inh: inactive

How did CN1Cc2ccc(NCc3ccccc3)nc2C(C)(C(=O)NCc2ccc3c(c2)OCO3)C1 (stereo unspecified) do in these assays?
KDM5B inh: inconclusive; SNCA viab count: inactive; IP6K1 inh: inactive; SNCA expr inh: inconclusive

How did CCn1cc(Cl)c(C(=O)N2CCc3c(nc4cc(-c5ccccc5)[nH]n4c3=O)C2)n1 do in these assays?
KDM5B inh: 25µM; SNCA viab count: inactive; IP6K1 inh: inactive; SNCA expr inh: inactive

Results for CCOC(=O)[C@@H]1CN(C(=O)NC2CCCC2)[C@H]2c3ccccc3O[C@@H]12 ?
IP6K1 inh: inactive

Results for CC(C)CN(C)C(=O)c1cc(-c2cnn(C(C)C)c2)nc2ccc(F)cc12 ?
KDM5B inh: inconclusive; SNCA viab count: inactive; IP6K1 inh: inactive; SNCA expr inh: inactive

What do the screens show for `C=CCO[C@@H]1C[C@H]2C(=O)Nc3ccc(-c4ccc(OC)cc4)cc3C(=O)N2C1`?
KDM5B inh: 35.5µM; SNCA viab count: inactive; IP6K1 inh: inactive; SNCA expr inh: inactive

Results for COCC(=O)N1CCN2C(=O)c3cc(-c4cccc(C(F)(F)F)c4)ccc3NC(=O)[C@H]2C1 ?
KDM5B inh: 28.2µM; SNCA viab count: inactive; IP6K1 inh: inactive; SNCA expr inh: inactive

Results for CCNC(=O)CC1COCCN1C(=O)c1csc(-c2cccs2)n1 (stereo unspecified) ?
KDM5B inh: 22µM; SNCA viab count: inactive; IP6K1 inh: inactive; SNCA expr inh: inactive

Results for Cc1ccc(-c2ccc3nnc(CNC(=O)c4cccn4C)n3n2)cc1C ?
KDM5B inh: inactive; SNCA viab count: inactive; IP6K1 inh: inactive; SNCA expr inh: inconclusive

What do the screens show for `COc1ccc(S(=O)(=O)NCCNc2cc(C)nc3ccnn23)cc1`?
KDM5B inh: 28µM; SNCA viab count: inactive; IP6K1 inh: inactive; SNCA expr inh: inactive

How did COCCN1CC(C(=O)N2CCN(c3ncccc3C#N)CC2)CCC1=O (stereo unspecified) do in these assays?
KDM5B inh: 32µM; SNCA viab count: inactive; IP6K1 inh: inactive; SNCA expr inh: inactive

How did CNC(=O)c1cn2cc(-c3cccc(C(F)(F)F)c3)sc2n1 do in these assays?
SNCA viab count: inactive; IP6K1 inh: inactive; SNCA expr inh: inactive

How did O=c1[nH]c2cc3c(cc2cc1CN1CC[C@H](O)C1)OCO3 do in these assays?
KDM5B inh: 28µM; SNCA viab count: inactive; IP6K1 inh: inactive; SNCA expr inh: inactive

How did COc1ccccc1CNC(=O)C1CCN(C(=O)c2ccc(-c3cncnc3)cc2)CC1 do in these assays?
SNCA viab count: inactive; IP6K1 inh: inactive; SNCA expr inh: inactive

Results for COc1cccc(C(=O)Nc2cc(C3CC3)nn2-c2ccccc2)c1 ?
SNCA viab count: inactive; IP6K1 inh: inactive; SNCA expr inh: inactive

How did Cc1ccc(C(=O)NC2CCN(c3cc(-c4ccccc4)[nH]n3)C2)cc1 (stereo unspecified) do in these assays?
KDM5B inh: 14µM; SNCA viab count: inactive; IP6K1 inh: inactive; SNCA expr inh: inactive

How did Cc1ccc(CCNC(=O)c2cc3n(n2)CC(c2ccc4c(c2)OCO4)OC3)cc1 (stereo unspecified) do in these assays?
KDM5B inh: 25µM; SNCA viab count: inactive; IP6K1 inh: inactive; SNCA expr inh: inactive
